Where “and” joins values, the source holds several entries; their conditions need not be identical. Equal entries are not always repeated. Unmarked numbers belong to inactive results. Inconclusive results are not listed. Calls of active or inactive are those of the source. Unless noted, the rule behind the calls is not given here.

Tested on in one test: not listed separately
In words: qHTS assay to identify inhibitors of the type 1 interferon - major histocompatibility complex class I in skeletal muscle: Counter screen cell viability and HiBit confirmation (AID 1347412; active = well fitted inhibition curve with a large enough effect; note: nearly all actives have a fitted effect of over 60% in size; note: potency is the fitted concentration of half-maximal effect; for activity change, negative = inhibition: % is set by controls: 0 for no effect and ±100 for the full control effect). The conditions noted are these: iHSKM muscle cells + IFN-b, HiBiT or CellTiter-Glo, 24 h; HiBiT. The procedure, abridged: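 Human myoblast knock-in line, 4.0 ng/ml IFN-beta stimulation, 24 h compound treatment. Endpoints: HiBiT lytic luminescence (HLA-B level) and CellTiter Glo (ATP). Dosing 12 concentrations, 3-fold steps, 46 uM highest final.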
On the technique in general: qHTS replaces the single test concentration by a dilution series.
For `O=c1[nH]c2ccc(Cl)cc2c(N[C@@H]2CN3CCC2CC3)c1-c1nc2ccccc2[nH]1`, the Potency was 3.52 µM (active).
Turning to `CC(C)[C@]12O[C@H]1[C@@H]1O[C@]13[C@]1(O[C@H]1C[C@H]1C4=C(CC[C@@]13C)C(=O)OC4)[C@@H]2O`, the Potency is 0.0625 µM (active).
On the same count and under the same terms, under `CC1=C(O)C(=O)C=C2C1=CC=C1[C@@]2(C)CC[C@@]2(C)[C@@H]3C[C@](C)(C(=O)O)CC[C@]3(C)CC[C@]12C` stands 0.787 µM (active).
`CC[C@@]1(O)C(=O)OCc2c1cc1n(c2=O)Cc2cc3ccccc3nc2-1`: the Potency is 1.76 µM (active) and 1.98 µM (active).
As to `COc1ccc2c(c[n+](C)c3c4cc5c(cc4ccc23)OCO5)c1OC`, the Potency is 7.01 µM (active).
Still for that read-out and setting: under `CCN1CCN(C(=O)Cc2ccc(Nc3ncc(F)c(Nc4ccc(C(=O)Nc5ccccc5Cl)cc4)n3)cc2)CC1` stands 14 µM (active); under `C/C=C(/C)C(=O)O[C@H]1C(C)=C2[C@H]([C@@H]1OC(=O)CCCCCCC)[C@@](C)(OC(C)=O)C[C@H](OC(=O)CCC)[C@@]1(O)[C@H]2OC(=O)[C@@]1(C)O`, 0.0079 µM (active); under `Cc1[nH]nc2ccc(-c3cncc(OC[C@@H](N)Cc4c[nH]c5ccccc45)c3)cc12`, 1.11 µM (active).

The same test, now with this note: iHSKM muscle cells + IFN-b, HiBiT or CellTiter-Glo, 24 h; Viability; at 45.9 µM (top of the series).
`CN[C@@H]1C[C@@H](c2ccc(Cl)c(Cl)c2)c2ccccc21`: the activity change, negative = inhibition was -20.4%.
The same measure, in the same setting: under `CC(C)[C@]12O[C@H]1[C@@H]1O[C@]13[C@]1(O[C@H]1C[C@H]1C4=C(CC[C@@]13C)C(=O)OC4)[C@@H]2O` stands -10.5%; under `CC[C@@]1(O)C(=O)OCc2c1cc1n(c2=O)Cc2cc3ccccc3nc2-1`, -5.85% and -9.34%.
For the molecule `CCCCCC[C@H]1C(=O)O[C@H](C)[C@H](NC(=O)c2cccc(NC=O)c2O)C(=O)O[C@@H](C)[C@@H]1OC(=O)CC(C)C`, the activity change, negative = inhibition was -10.9%.

The target in the next test is Nuclear receptor subfamily 1 group I member 2 (Rattus norvegicus) (UniProt Q9R1A7). Description: qHTS assay for small molecule activators of the rat pregnane X receptor (rPXR) signaling pathway (AID 651751). Note: 0% is about no effect. The note with it: rPXR reporter cells, luciferase (One-Glo), 24 h.
Nuclear receptor subfamily 1 group I member 2 (Rattus norvegicus), sequence (Q9R1A7 whole entry, looked up): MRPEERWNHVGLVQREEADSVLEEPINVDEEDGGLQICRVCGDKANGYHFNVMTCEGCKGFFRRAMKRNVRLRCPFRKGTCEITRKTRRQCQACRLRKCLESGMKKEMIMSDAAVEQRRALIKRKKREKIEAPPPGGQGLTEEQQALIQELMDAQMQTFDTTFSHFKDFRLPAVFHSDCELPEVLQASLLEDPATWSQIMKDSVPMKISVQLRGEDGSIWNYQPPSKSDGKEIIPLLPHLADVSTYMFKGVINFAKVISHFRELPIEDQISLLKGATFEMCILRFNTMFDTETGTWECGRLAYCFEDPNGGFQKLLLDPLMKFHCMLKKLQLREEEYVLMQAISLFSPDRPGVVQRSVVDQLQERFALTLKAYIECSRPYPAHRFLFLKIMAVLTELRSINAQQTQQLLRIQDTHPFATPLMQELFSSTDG
As for `CN(C)NC(=O)CCC(=O)O`, the max response is -0.418% and -0.734%.
Same read-out and setting: under `CCCCCCCCCC(CC)c1ccc(S(=O)(=O)O)cc1` (configuration not stated) stands 0.683% and -5.48%; under `CS(=O)(=O)c1ccc(C(=O)C2C(=O)CCCC2=O)c([N+](=O)[O-])c1`, 1.13%; under `CCCCOC(=O)c1ccccc1C(=O)OCc1ccccc1`, 7.11% and 9.37%.
In the case of `Nc1ccc(Sc2ccc(N)cc2)cc1`, the max response is 10.3% and 6.87%.
The same measure, in the same setting: under `O=S(=O)(O)C(F)(F)C(F)(F)C(F)(F)C(F)(F)F` stands -0.463% and -1.11%; under `O=C(O)COc1nc(Cl)c(Cl)cc1Cl`, -1.37%; under `CCOP(=O)(NC(C)C)Oc1ccc(SC)c(C)c1` (configuration not stated), 6.18% and 2.21%.
As to `CC(C)(O)C(=O)Nc1ccc([N+](=O)[O-])c(C(F)(F)F)c1`, the max response is -13.9%.
On the same count and under the same terms, under `CCCCCCCCc1ccc(O)cc1` stands 3.32% and -2.12%.

(Values after PubChem BioAssay (NCATS).)
